Screens from PubChem BioAssay.
A selection: hits, their analogues and other compounds. The true share with any hit is near 21%.
CYP2C19 inhib – inhibitors of human CYP2C19 | P33261 | CYP2C19 Supersomes, luciferin-H EGE luminescence, 30 min | inhibition, % at 5 µM | 96,000 tested, 21% active | AID 778;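 active = CYP2C19 inhibition above a set limit at 5 µM in the primary screen, cut at about 50% in these data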;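 note: plate controls were negative control wells for no effect and 2.5 mM tranylcypromine positive control for full effect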
Target sequence (P33261 whole entry, looked up): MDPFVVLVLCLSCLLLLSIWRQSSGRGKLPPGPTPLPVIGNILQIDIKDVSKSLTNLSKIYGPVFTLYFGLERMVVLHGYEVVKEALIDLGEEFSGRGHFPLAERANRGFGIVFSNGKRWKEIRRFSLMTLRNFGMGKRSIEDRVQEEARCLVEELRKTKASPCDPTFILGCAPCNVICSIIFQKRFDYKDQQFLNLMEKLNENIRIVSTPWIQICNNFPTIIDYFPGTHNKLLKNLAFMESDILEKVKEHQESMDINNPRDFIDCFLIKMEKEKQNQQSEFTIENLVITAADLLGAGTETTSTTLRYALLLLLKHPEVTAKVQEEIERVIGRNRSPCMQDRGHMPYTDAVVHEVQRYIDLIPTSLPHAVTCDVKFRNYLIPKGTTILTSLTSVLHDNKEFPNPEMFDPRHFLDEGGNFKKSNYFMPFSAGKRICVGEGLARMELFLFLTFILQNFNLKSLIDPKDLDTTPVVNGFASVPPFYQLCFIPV
MRP reversal – reverses drug resistance mediated by MRP; H69AR cells + 2 uM doxorubicin, CellTiter-Glo, 72 h; differential viability (reversal), % at 10 µM; 85,000 tested, 0.04% active;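 active = viability drop by adding the cancer drug above about 55%, with treated viability meeting a 40% cutoff, limit read from the data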;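 note: viability without doxorubicin minus viability with 2 µM doxorubicin for each compound; larger differential means the compound sensitizes cells more to doxorubicin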
CYP2C9 activ – activators of human CYP2C9. P11712. recombinant CYP2C9, luciferin-H conversion, luminescence; stronger effect = higher value; factor 1 = untreated enzyme, 0 = blocked. activation factor at 5 µM. 96,000 tested, 1.4% active. AID 1024;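 active = activation factor of 2 or more for CYP2C9 at a 5 µM dose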;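 note: 0 = sulfaphenazole-blocked wells and 1 = vehicle-only wells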
CYP2C19 act – increases human CYP2C19 enzyme activity; P33261; recombinant CYP2C19, luciferin-H EGE luminescence; stronger effect = higher value; 0 = fully inhibited enzyme, 1 = untreated enzyme; activation factor at 5 µM; 96,000 tested, under 10 active;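 active = activation factor of at least 2 at 5 µM in the primary screen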;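 note: 0 = wells with 2.5 mM tranylcypromine and 1 = vehicle-only wells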
MRP-1 activ – activates MRP-1 | H69AR cells + doxorubicin, viability rescue, CellTiter-Glo | 140,000 tested, 0.61% active | AID 799 | viability increase, % at 10 µM;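 active = viability gain under doxorubicin at or above a set limit, the compound median plus 3 SD, cut at about 4.7% in these data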;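 note: MRP-1 overexpressing cells given doxorubicin 25 µM after compound pretreatment; 18-22 h compound pretreatment then 72 h with doxorubicin before readout; 0% = doxorubicin-only wells and 100% = vehicle-treated cells without doxorubicin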
CYP2C9 inhib – blocks human cytochrome P450 2C9; P11712; CYP2C9 Supersomes, luciferin-H conversion, luminescence; inhibition, % at 5 µM; 96,000 tested, 20% active; AID 777;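 active = blocking of liver enzyme CYP2C9 beyond about 50% at 5 µM, limit read from the data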
Active calls of the source: *.

How did Cc1ccc(C(C)C)c(OC(=O)/C=C/c2ccccc2)c1 do in these assays?
CYP2C19 inhib: -3.8; CYP2C9 activ: 0.8; CYP2C19 act: 1; MRP-1 activ: -0.8; CYP2C9 inhib: 21.8

How did CCOC(=O)C1CCCN(c2c(Nc3cc(C)cc(C)c3)c(=O)c2=O)C1 (stereo not given) do in these assays?
CYP2C19 inhib: 40.5; MRP reversal: 4.6; CYP2C9 activ: 0.7; CYP2C19 act: 0.6; MRP-1 activ: -1.1; CYP2C9 inhib: 31.1

What do the screens show for `COc1cc(/C=C2\OC(=O)c3c(OC)cccc32)ccc1O`?
CYP2C19 inhib: 96.6*; CYP2C9 activ: 0.1; CYP2C19 act: 0; MRP-1 activ: -0.7; CYP2C9 inhib: 94.6*

How did Cc1cc(C)c(N2CCN(S(=O)(=O)N3CCCCCC3)CC2)c(C)c1 do in these assays?
CYP2C19 inhib: 80.0*; MRP reversal: 0.0; CYP2C9 activ: 0.3; CYP2C19 act: 0.2; MRP-1 activ: 1.1; CYP2C9 inhib: 73.0*

What do the screens show for `C/C(=N\NC(=O)OC(C)(C)C)c1cccc([N+](=O)[O-])c1`?
MRP-1 activ: 0.4

What do the screens show for `O=C(Cn1cc(C(F)(F)F)ccc1=O)Nc1cccc(S(=O)(=O)N2CCOCC2)c1`?
MRP-1 activ: -1.5

Results for CC(=O)n1cc(-c2ccncc2)c2ccccc21 ?
CYP2C19 inhib: 79.9*; MRP reversal: -5.3; CYP2C9 activ: 0.2; CYP2C19 act: 0.2; MRP-1 activ: -4.4; CYP2C9 inhib: 79.4*

What do the screens show for `O=C(N[C@@H](Cc1ccccc1)C(=O)NC1CCCCCC1)c1ccco1`?
CYP2C19 inhib: 10.3; CYP2C9 activ: 0.8; CYP2C19 act: 0.9; MRP-1 activ: -0.6; CYP2C9 inhib: 20.4

Results for Cc1nc2scc(-c3ccccc3)c2c(=O)n1N ?
CYP2C19 inhib: 45.8; MRP reversal: 14.5; CYP2C9 activ: 0.8; CYP2C19 act: 0.5; MRP-1 activ: 0.0; CYP2C9 inhib: 16.9

Results for Cc1ccc(C)c(NC(=S)N2CCN(CCO)CC2)c1 ?
MRP-1 activ: -1.5

What do the screens show for `COc1ccc(C(=O)NCc2ccccc2OC)c(OC)c1`?
CYP2C19 inhib: 55.6*; MRP reversal: -1.3; CYP2C9 activ: 2.6*; CYP2C19 act: 0.4; MRP-1 activ: -1.9; CYP2C9 inhib: -164.1

Results for C=CCn1c(SCC(=O)Nc2ccc(-c3nc4ccc(C)cc4s3)cc2)nnc1-c1ccccc1 ?
MRP-1 activ: -0.4

Results for Cc1ccc(-n2cc3c(-c4cccc(Br)c4)nnc(C)c3n2)cc1 ?
CYP2C19 inhib: 76.7*; CYP2C9 activ: 0.1; CYP2C19 act: 0.2; MRP-1 activ: -2.8; CYP2C9 inhib: 91.6*

Results for C=CCn1nnc2sc3c(c2c1=O)CCC(C)C3 (stereo not given) ?
CYP2C19 inhib: 96.9*; MRP reversal: 9.2; CYP2C9 activ: 0.5; CYP2C19 act: 0; MRP-1 activ: 1.4; CYP2C9 inhib: 49.1

Results for CCOC(=O)N1CCN(c2c(NCC3CCN(Cc4cccc(C)c4)CC3)c(=O)c2=O)CC1 ?
CYP2C19 inhib: -6.1; MRP reversal: 23.0; CYP2C9 activ: 1; CYP2C19 act: 1.1; MRP-1 activ: -1.8; CYP2C9 inhib: -1.8

How did CCOC(=O)NC(=O)CSc1nc(C)cc(C)c1C#N do in these assays?
CYP2C19 inhib: 57.8*; MRP reversal: -4.5; CYP2C9 activ: 1; CYP2C19 act: 0.4; MRP-1 activ: -0.7; CYP2C9 inhib: -1.6

Results for Cc1ccc(S(=O)(=O)NCCN=C(CN2CCOCC2)NS(=O)(=O)c2ccc(C)cc2)cc1 ?
CYP2C19 inhib: 23.5; MRP reversal: 9.2; CYP2C9 activ: 0.2; CYP2C19 act: 0.8; MRP-1 activ: -1.5; CYP2C9 inhib: 75.6*

How did CCCCn1c(N)c(C(=S)NC(=O)CC(C)(C)C)c(=O)n(C)c1=O do in these assays?
MRP-1 activ: 2.6

What do the screens show for `C1=C(c2ccccc2)CCN(c2ncnc3nc[nH]c23)C1`?
CYP2C19 inhib: 53.6*; MRP reversal: 12.0; CYP2C9 activ: 0.8; CYP2C19 act: 0.5; MRP-1 activ: -1.3; CYP2C9 inhib: 17.3

Results for CC(NCc1ccco1)C(=O)N1CCc2ccccc2C1 (stereo not given) ?
CYP2C19 inhib: 49.9; MRP reversal: 8.7; CYP2C9 activ: 0.9; CYP2C19 act: 0.5; MRP-1 activ: -1.0; CYP2C9 inhib: 9.6

How did CCCCOCCCNC(=O)c1ccc(OC)cc1 do in these assays?
CYP2C19 inhib: 57.7*; MRP reversal: 4.5; CYP2C9 activ: 0.9; CYP2C19 act: 0.4; MRP-1 activ: -4.5; CYP2C9 inhib: 13.9

Results for O=C1CCCc2ccccc2N1Cc1c(Cl)cccc1Cl ?
CYP2C19 inhib: 95.7*; CYP2C9 activ: 0.1; CYP2C19 act: 0; MRP-1 activ: -2.9; CYP2C9 inhib: 90.8*

How did CCOC(=O)Cc1csc(NC(=O)CCCN2C(=O)c3ccccc3C2=O)n1 do in these assays?
CYP2C19 inhib: 13.3; MRP reversal: -0.5; CYP2C9 activ: 0.5; CYP2C19 act: 0.9; MRP-1 activ: 0.2; CYP2C9 inhib: 52.8*

Results for CCOC(=O)N1CCN(C(=O)COc2ccc3c(c2)C(=O)CC2(CCN(C(C)=O)CC2)O3)CC1 ?
CYP2C19 inhib: -17.1; MRP reversal: -1.1; CYP2C9 activ: 0.9; CYP2C19 act: 1.2; MRP-1 activ: -0.4; CYP2C9 inhib: 12.9

Results for CC12CC(NC(=O)N1c1cccc(C(=O)NCc3ccc4c(c3)OCO4)c1)c1cc(Cl)ccc1O2 (stereo not given) ?
CYP2C19 inhib: 59.2*; MRP reversal: -11.1; CYP2C9 activ: 0.2; CYP2C19 act: 0.4; MRP-1 activ: 1.2; CYP2C9 inhib: 78.7*

How did CN(C)CCNS(=O)(=O)c1ccc(N2CCN(c3ccc(F)cc3)CC2)c([N+](=O)[O-])c1 do in these assays?
MRP-1 activ: -4.7

How did CC(C)COCC1CC2(CC(C)(c3csc(N)n3)OC2=O)C(=O)O1 (stereo not given) do in these assays?
CYP2C19 inhib: 2.9; CYP2C9 activ: 1.2; CYP2C19 act: 1; MRP-1 activ: 0.0; CYP2C9 inhib: -21.8

Results for COc1ccc(-c2[nH]ncc2/C=C(\C#N)C(=O)NC2CC2)cc1 ?
CYP2C19 inhib: 53.6*; CYP2C9 activ: 0.5; CYP2C19 act: 0.5; MRP-1 activ: -0.6; CYP2C9 inhib: 52.0*

Results for C/C(=N\N1CCN(c2ccc(Cl)cc2)CC1)c1cccs1 ?
MRP-1 activ: -0.8

Results for COC(=O)c1cccc(NS(=O)(=O)c2cccs2)c1C ?
CYP2C19 inhib: 13.8; MRP reversal: -4.5; CYP2C9 activ: 0.3; CYP2C19 act: 0.9; MRP-1 activ: 1.4; CYP2C9 inhib: 73.9*

What do the screens show for `Cc1cccc(OCc2nnc(SCC(=O)N3c4ccccc4Sc4ccc(Cl)cc43)o2)c1`?
MRP-1 activ: -1.8

Results for CCOC(=O)c1cccc(NC(=O)c2ccco2)c1 ?
CYP2C19 inhib: 27.3; MRP reversal: -7.9; CYP2C9 activ: 1.2; CYP2C19 act: 0.7; MRP-1 activ: 2.0; CYP2C9 inhib: -15.7
